# PD-1 reverse act = activators reversing PD-1 mediated T-cell inhibition; primary human CD4 T cells, PD-L1 beads, CellTiter-Glo 96 h; activation, % (concentration not given with the values); 29,000 tested, under 10 active; AID 2316; call rule not given here;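 note: 0% = median vehicle wells and 100% = positive control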
# STK33 kin inh = blocks human STK33 kinase activity | Q9BYT3 | ADP-Glo luminescence, MBP substrate | inhibition, % at 12.5 µM | 27,000 tested, 0.44% active | AID 2322; in the data active = inhibition above about 20%
# Target sequence (Q9BYT3 whole entry, looked up): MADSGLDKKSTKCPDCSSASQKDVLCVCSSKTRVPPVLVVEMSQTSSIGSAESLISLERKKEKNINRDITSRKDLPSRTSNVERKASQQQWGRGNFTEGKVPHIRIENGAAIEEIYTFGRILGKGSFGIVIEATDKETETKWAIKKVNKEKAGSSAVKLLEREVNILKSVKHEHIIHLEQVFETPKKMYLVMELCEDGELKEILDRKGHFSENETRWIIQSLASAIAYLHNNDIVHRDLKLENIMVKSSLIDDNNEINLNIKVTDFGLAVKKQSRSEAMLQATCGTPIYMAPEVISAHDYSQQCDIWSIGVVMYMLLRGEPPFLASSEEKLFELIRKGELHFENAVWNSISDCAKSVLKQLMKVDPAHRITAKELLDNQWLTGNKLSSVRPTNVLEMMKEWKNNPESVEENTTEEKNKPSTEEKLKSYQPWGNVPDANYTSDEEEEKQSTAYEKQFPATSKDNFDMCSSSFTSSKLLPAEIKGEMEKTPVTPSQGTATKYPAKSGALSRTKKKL
# NOMO-1 viab = STK33 inhibitor candidate reducing NOMO-1 cell viability. NOMO-1 AML viability, CellTiter-Glo luminescence, 72 h. AID 2330. 37,000 tested, 7.5% active. inhibition, % (no concentration beside the values); in the data active = inhibition above about 80%
# The depositor's hits bear a star; ? = inconclusive; / = no result given. Many of the other results were omitted from the sample, so hits are more common in it than they were.
SMILES,PD-1 reverse act,STK33 kin inh,NOMO-1 viab
C[C@@H]1CN([C@H](C)CO)C(=O)c2cccc(NC(=O)CCCCCC(=O)Nc3ccccc3N)c2O[C@@H]1CN(C)Cc1ccc(C(F)(F)F)cc1,1,/,115*
COc1ccc(S(=O)(=O)N(C)C[C@H]2Oc3ccc(NC(=O)Nc4ccc(C(F)(F)F)cc4)cc3CC(=O)N([C@H](C)CO)C[C@H]2C)cc1,-3,0,42
C[C@@H]1CN([C@@H](C)CO)C(=O)c2cccc(NC(=O)CCCCCC(=O)Nc3ccccc3N)c2O[C@H]1CN(C)Cc1ccc(Oc2ccccc2)cc1,-4,/,141*
Cc1cc(OCc2nc3ccccc3s2)ccc1NC(=O)Nc1cccc(Cl)c1,/,-2,107*
O=C(CSc1nnc2scc(-c3ccccc3)n12)c1ccc2c(c1)OCCO2,2,-1,-3
Cc1cccc(NC(c2ccccc2C)c2ccc3ccc(C)nc3c2O)n1 (stereo unspecified),-13,15,121*
COc1ccc(CN(C)C[C@@H]2Oc3ccc(NS(=O)(=O)c4ccc(OC)cc4)cc3C(=O)N([C@H](C)CO)C[C@@H]2C)cc1,2,/,8
C[C@H]1CN([C@@H](C)CO)C(=O)c2cc(NC(=O)NC3CCCCC3)ccc2O[C@@H]1CN(C)Cc1ccc(-c2ccccc2)cc1,-1,2,38
C[C@H]1CN([C@@H](C)CO)C(=O)c2cccc(NC(=O)Nc3ccc(C(F)(F)F)cc3)c2O[C@@H]1CN(C)Cc1ccc(Oc2ccccc2)cc1,/,/,89*
O=S(=O)(/N=C(\Oc1ccccc1)c1ccccc1)c1ccc(Br)cc1,4,-3,-22
C[C@H](CO)N1C[C@H](C)[C@H](CN(C)Cc2ccc(C(=O)Nc3ccccc3N)cc2)Oc2c(NS(=O)(=O)c3ccccc3)cccc2C1=O,0,/,139*
Cc1cc(C(=O)CSc2ncn[nH]2)c(C)n1-c1cc(F)ccc1F,2,0,21
C=C1CCC2[C@](C)(CO)[C@H](O)CC[C@@]2(C)[C@@H]1C/C=C1/C(=O)OC[C@H]1O (stereo partly specified),-48,0,98*
CC(C)CC(NS(=O)(=O)c1ccc(C(C)(C)C)cc1)C(=O)O (stereo unspecified),1,-1,10
Cc1ccc(C)c(C(Nc2ccccn2)c2ccc3ccc(C)nc3c2O)c1 (stereo unspecified),-13,?,107*
CC(=O)Nc1nonc1-c1nc2ccccc2n1Cc1ccccc1Br,-4,4,115*
C[C@@H]1CN([C@H](C)CO)C(=O)c2cccc(NC(=O)Nc3ccc(C(F)(F)F)cc3)c2O[C@@H]1CN(C)C(=O)Nc1ccc2c(c1)OCO2,-3,/,112*
CC1C(c2ccccc2)CC(C(=O)O)C1(C)C (stereo unspecified),0,/,6
COc1ccc(NC(=O)CNC(=O)c2ccccc2C)cc1,1,-4,-21
Cn1c(NCCCN)nc2c1c(=O)n(Cc1ccccc1Cl)c(=O)n2C,/,-1,/
Cc1nccc(-c2cccc(NC(=O)Nc3ccccc3)c2)n1,-1,/,44
CCc1ccc(OCC(=O)NC(=S)Nc2cccc3nsnc23)cc1,/,0,36
C[C@H](CO)N1C[C@H](C)[C@@H](CN(C)S(C)(=O)=O)Oc2c(NC(=O)CCCCCC(=O)Nc3ccccc3N)cccc2C1=O,2,/,25
C[C@@H]1CN([C@@H](C)CO)C(=O)c2cccc(NC(=O)Nc3ccc4c(c3)OCO4)c2O[C@H]1CN(C)C(=O)Nc1ccc2c(c1)OCO2,/,/,8
Cc1ccc(S(=O)(=O)Nc2ccc3c(c2)CC(=O)N([C@H](C)CO)C[C@@H](C)[C@H](CN(C)CC2CCCCC2)O3)cc1,1,-1,84*
SMILES,PD-1 reverse act,STK33 kin inh,NOMO-1 viab
C[C@@H]1CN([C@H](C)CO)C(=O)Cc2cc(NC(=O)Cc3cn(C)c4ccccc34)ccc2O[C@@H]1CN(C)Cc1ccc(Cl)c(Cl)c1,-3,1,95*
CCOC(=O)c1c(NC(=O)CSc2nnc(C)s2)sc(C)c1C,0,1,9
CCCN1CC=C2C(C#N)(C#N)C(N)=C(C#N)C(c3ccc(OCC(N)=O)cc3)C2(C)C1 (stereo unspecified),1,/,?
COc1ccccc1NC(=O)c1c(NC(=O)c2ccco2)sc(C)c1C,/,2,45
C[C@@H]1CN([C@@H](C)CO)C(=O)c2cccc(NC(=O)Nc3ccccc3)c2O[C@@H]1CN(C)Cc1ccc(C(F)(F)F)cc1,2,/,?
COc1ccc(S(=O)(=O)N(CC(N)=O)C2CCCCC2)cc1OC,1,12,-19
C[C@H]1CN([C@@H](C)CO)C(=O)Cc2cc(NS(=O)(=O)c3ccc(Cl)cc3)ccc2O[C@@H]1CN(C)Cc1ccc2c(c1)OCO2,/,-2,48
C[C@H](CO)N1C[C@H](C)[C@@H](CN(C)Cc2ccc(C(=O)Nc3ccccc3N)cc2)Oc2c(cccc2N(C)C)C1=O,1,/,44
CN1C(=O)c2ccccc2NC(=O)/C1=C\c1ccccc1,1,1,2
CC(Oc1cccc(NC(=O)c2ccc([N+](=O)[O-])cc2)c1)C(=O)c1cccc(Cl)c1 (stereo unspecified),/,-1,19
C[C@@H]1CN([C@@H](C)CO)C(=O)c2cccc(N(C)C)c2O[C@H]1CN(C)Cc1ccc(Cl)c(Cl)c1,/,/,97*
O=c1cc(CSc2n[nH]c(=O)n2-c2ccccc2)c2ccc(O)cc2o1,-1,/,-10
C=C1C(=O)O[C@@H]2C3C(=C(C)[C@@H](O)[C@@H](OC(=O)/C(=C/C)COC(C)=O)[C@@H]12)C(=O)[C@H]1O[C@@]31C (stereo partly specified),-9,-2,119*
COc1ccc(-c2cc(=O)c3ccccc3o2)cc1,/,8,23
COc1cccc(C(=O)COc2ccc(NC(=O)c3ccc(Cl)c(Cl)c3)cc2)c1,1,5,16
O=C(COc1ccc(Cl)cc1C1C2=C(CCCC2=O)NC2=C1C(=O)CCC2)Nc1ccc(Cl)cc1,0,-1,116*
CC1OC(NC(=O)c2ccccc2F)C(NC(=O)c2ccccc2F)OC1C (stereo unspecified),0,/,10
C[C@H]1CN([C@@H](C)CO)C(=O)Cc2cc(NC(=O)Nc3ccc(C(F)(F)F)cc3)ccc2O[C@H]1CN(C)Cc1ccc(Oc2ccccc2)cc1,1,-4,26
C[C@@H]1CN([C@@H](C)CO)C(=O)c2cc(NS(=O)(=O)c3ccc(Cl)cc3)ccc2O[C@H]1CN(C)Cc1ccccc1,/,/,28
Cc1c(Br)ccc(NC(=O)CSc2nnc(-c3ccc(Cl)cc3)n2C)c1C,2,2,33
O=C1c2ccccc2C(=O)N1OS(=O)(=O)c1cccc2cccnc12,-12,1,127*
CC(C)(C)NC(=O)CSc1nnc(-c2ccco2)n1-c1ccccc1,1,1,35
COc1ccc(NC(=O)Cn2cnc3sc(-c4ccccc4)cc3c2=O)cc1,0,0,-7
C[C@@H]1CN([C@H](C)CO)C(=O)c2cccc(NC(=O)CCCCCC(=O)Nc3ccccc3N)c2O[C@@H]1CN(C)S(=O)(=O)c1ccc(Cl)cc1,1,/,95*
Cc1cc(C)c(NC(=O)CSc2nnc(-c3ccncc3)n2-c2ccccc2)c([N+](=O)[O-])c1,1,-1,19
COc1ccc(NC(=O)Nc2cccc3c2O[C@H](CN(C)Cc2ccc(Cl)c(Cl)c2)[C@@H](C)CN([C@H](C)CO)C3=O)cc1,-6,/,103*
C[C@H]1CN([C@@H](C)CO)C(=O)c2cc(NC(=O)Nc3ccc(C(F)(F)F)cc3)ccc2O[C@H]1CN(C)Cc1ccncc1,2,/,102*
